# The campaign covered roughly 53,000 sequences. About 3,700 (7%) were called active.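 Rule for the calls: active = gene knockdowns whose robust z-score for IL-1 alpha signal is at least 2 or at most -2, so actives lie on both sides; inactive = the rest.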 The entries come from a sample that favours actives as a whole.
# Experiment: Components of the Cytosolic LPS Sensing Pathway: Gene Identification via Genome-wide siRNA Screen
# Settings: RAW264.7 macrophages, IL-1a HTRF, actives lie on both sides, screened at 100 nM (by protocol), cells primed 5 h with Pam3CSK4 first
# From the text: Non-canonical inflammasome activation by cytosolic LPS is a critical component of the host response to Gram-negative bacterial infection, however we lack a comprehensive understanding of the cellular processes that control this pathway. Here we describe a genome-wide siRNA screen to identify genes regulating the mouse macrophage IL-1 alpha response to cytosolic LPS.
# RAW264.7 cells were maintained in complete DMEM media, comprising DMEM with 4.5 g/L glucose, 10% FBS (Gemini Bio-Products, West Sacramento, CA), 2 mM Glutamine (Lonza) and 20 mM HEPES (Lonza), hereafter complete DMEM.
# The RNAi screen was conducted in 384-well format using the Ambion Silencer Mouse Genome siRNA Library (#4391425), which consists of three unique, nonoverlapping, nonpooled siRNAs for each of 17,000 gene targets. siRNA reagents ([…]) were stamped into 384-well white flat-bottom microplates (Corning, 3570) using a Velocity11 VPrep liquid handling system (Agilent) integrated into a BioCel robotic platform (Agilent) in columns 1-22, leaving columns 23-24 empty for negative (Ambion, Negative control #1) and positive (mouse Casp4) controls, respectively. The median value of each plate's negative control column was used to normalize sample wells, and the positive control was used to assess transfection efficiency and assay performance.
# Lipofectamine RNAiMAX Transfection Reagent ([…]; Invitrogen) was added in […] serum-free, antibiotic-free media to plate wells using a Thermo Scientific Matrix WellMate and Microplate Stacker. Plates were incubated for 45 min at room temperature to allow for the sufficient formation of siRNA-lipid complexes. Cells were seeded at a density of 1x10^4 cells per well in 20 microL media containing 20% (vol/vol) FBS without antibiotics. The final concentration of siRNA in each well was 100 nM. Cells were cultured for 48h at 37 degrees C in 5% CO2 before addition of […] of TLR ligand Pam3CSK4 for 5 hours. The medium was then removed, replaced with […] growth media and cell were transfected with […] of LipidA and TransIT-TKO (Mirus) for 24 hour. At the end of the LipidA treatment, […] of supernatant was transferred to a 384 Greiner Bio-one non-binding low volume plate and […] of IL-1a HTRF reagent (Cisbio, 62MIL1APEH) was added and incubated at room temperature overnight. The plates were read on an EnVision plate reader (PerkinElmer). Cell viability was measured by adding 20ul Cell Titer Glo to the original plate and running a luminescence read on the EnVision. The quantified IL-1a signal for each siRNA gene-targeted well was divided by the median of the negative control wells and multiplied by 100 to achieve a negative control normalized value for each well/siRNA. This normalized value was then used to generate a robust z-score by first taking the log of each value and then by subtracting the median and dividing by the […].
row,Sequence,z-score
1,GCAGCAAUACAUCCUUCAUTT against Cdh1,1.12 (inactive)
2,AUCCAUUUUGUGCUAGGCATT against Cacfd1,0.473 (inactive)
3,GCUGAGAGACUUGUGAAAUTT against Ndufb11,1.06 (inactive)
4,GCCCUUAUGGACGAAAUUUTT against Ang2,0.0523 (inactive)
5,GGUGAUUUCUAUCGAUUUUTT against Dhrs9,0.144 (inactive)
6,GGUCGUCGUGAGAUCUUAUTT against Prlhr,-0.342 (inactive)
7,CCUGUAUUUUACGAUCUUUTT against Best1,0.103 (inactive)
8,CCCAUAACAUUGGUGAUUATT against Vmn1r235,-0.205 (inactive)
9,CGUAUAAUAACUCCUUAUCTT against Hoxa1,2.17 (active)
10,GCUAUGCUGUUUUAUGUGATT against Synpr,0.212 (inactive)
11,CGAGCAAGCUUCUACAUACTT against AI182371,0.438 (inactive)
12,GGACUGAAAUGUCUUAGACTT against Selenow,-1.21 (inactive)
13,GGGACAAUCAACACAAAAUTT against Ythdf3,0.172 (inactive)
14,GCAAAGCCUUACCAUGUAATT against Ighg,1.33 (inactive)
15,GGAAACUCCCUGAACCGGATT against Zcrb1,2.26 (active)
16,GCACAAACUUAUGCUCUUUTT against Klrc3,-1.76 (inactive)
17,GGACAAAGAUAAUGGAAAATT against Erlec1,0.353 (inactive)
18,CGGAUCGGUGCGAGAAUAATT against Gpatch3,0.61 (inactive)
19,GGCAAAGCUGUCUUAGAGGTT against Mettl23,-1.35 (inactive)
20,GCCCAAUCAAAAAAUGGUGTT against Zyx,-0.0505 (inactive)
21,CCCAUCUUUGCAACAUAUCTT against Scgb2b20,-1.43 (inactive)
22,GGUAUUGGAUCAUUUACAATT against Nae1,-0.0968 (inactive)
23,GGUACGAGAACAACUGACUTT against Acot3,0.269 (inactive)
24,GGAGAAAAAGGGAAAGAAUTT against Dlx4,0.0644 (inactive)
25,GCAUCAUGAACUCCUUUGUTT against H2bc1,-2.43 (active)
26,CCGAAGUGCAACAAGCCAATT against Abl2,1.17 (inactive)
27,GGAAGUUAGUUUCGUUUUATT against Rprd1b,2.03 (active)

row,Sequence,z-score
1,CCCUAUGAGCAAAUCACAUTT against Ppp3cc,-0.499 (inactive)
2,GGAUGUUUGGACCAAUCACTT against Iba57,-0.962 (inactive)
3,GGGAGAUUGGAAACAAAAATT against Hsd3b4,-0.935 (inactive)
4,CGGGCUGCUACGAAAAAGUTT against Tspan9,0.152 (inactive)
5,GGACAAAUUUGCAUAGAUUTT against Rab10os,2.93 (active)
6,AUUCAUUGGGAAAAAUUAUTT against Olfr127,-2.38 (active)
7,GGUCACUGAAUUGUCAAUCTT against Polr3h,0.773 (inactive)
8,CCCUUGAUUAAGUGGAUUATT against Tgfa,1.19 (inactive)
9,GGUCUUAUGUAAGUGGUAUTT against Ociad1,-2.03 (active)
10,GGAGAAAUUCAAACAAGUATT against 4930503B20Rik,0.275 (inactive)
11,GGCCUGUUUUGAAGUAGAATT against B630019K06Rik,0.352 (inactive)
12,GGAAAUUGUGAGAAGAACUTT against Slx4ip,2.33 (active)
13,GUCCCACUGUCCAGUUACATT against Gm9946,-0.565 (inactive)
14,GGGACUGAAAUCUAUUUUGTT against Zfp217,2.16 (active)
15,GGGAAAUGAGUUUCUACCGTT against Ebna1bp2,-0.891 (inactive)
16,CGGAGGUGGCUAUAAAAAUTT against Sik2,0.0967 (inactive)
17,GGCGGAGUAGACUUCAUAUTT against Olfr593,0.363 (inactive)
18,GCAGUGCGAUUGCUUACAGTT against Tube1,1.07 (inactive)
19,CGAAAGCUAAACUAAAAGATT against Stimate,0.539 (inactive)
20,CCUACGGCAAACAGAGACUTT against Klk6,-2.29 (active)
21,CCUAGUCUAGCUGACUUGCTT against Eppin,1.41 (inactive)
22,GGUUCUUUUUGCCACAGCCTT against Miga2,-2.31 (active)
23,GGAUCUGACACACAUGAUCTT against Med16,2.3 (active)
24,GGUCUUACCAACAGAACCCTT against Rad51ap1,1 (inactive)
25,GCCUUUAAUACAUAGGCUUTT against Cxcl9,-0.381 (inactive)
26,CCCUUGGUUAUGGAGAAAGTT against Mcoln2,-0.0392 (inactive)
27,GGAUCCGUUUUGGUGGAAUTT against Enpp4,0.255 (inactive)

# From PubChem BioAssay AID1508600 (Functional Genomics Laboratory (NCATS/FGL), 2020)
